Laboratory results as given in PubChem BioAssay AID1347426 (Functional Genomics Laboratory (NCATS/FGL), 2020).
The campaign covered roughly 31,000 sequences. About 1,400 (4.5%) were called active. The entries come from a sample that favours actives as a whole. Unmarked numbers belong to inactive results.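 Rule for the calls: active = median seed-adjusted z-score above 1 or below -1; inactive = the rest.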

assay: Novel Modifiers of Survival Motor Neuron (SMN) Protein: Gene Identification via Genome-wide siRNA Screen; details: HEK293T SMN2-luciferase reporter, siRNA knockdown, 72 h; actives lie on both sides;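 note: luminescence tracks full-length SMN protein made from the SMN2 reporter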
In short: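 Genome-wide siRNA screen (10418 genes, 3 siRNAs each, 1 pmol per well) by reverse transfection in HEK293T cells stably carrying an SMN2-luciferase reporter; luminescence after 72 hours, normalized to negative-control siRNA, log10-transformed, MAD-scored.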

Sequence | median seed-adjusted z-score
AGCUUGAAAUCUCAUGGAATT against SPINK5L2 | 0.482
GUAUAUAAACAGACAAUGATT against DNAJC8 | -1.62 (active)
CGACGGUGGAAGACACCUATT against DIRAS2 | -1.25 (active)
GGCAUUAUCUGGAUCACUUTT against PATE1 | 1.21 (active)
CUUGUGUUCUGAGAAUACATT against KRT83 | 1.15 (active)
GGUUUUUGCUGGACAAACATT against PPP2R3C | 0.295
GAAGCUACGUUGACUAUUUTT against HRC | 1.06 (active)
CAAUAUUAGUUGCUGUAUATT against PPAP2A | 0
CCCUAGAUAUGGACGAUGATT against UTP3 | -1.08 (active)
GAACUUAUAAGUGCAGCAATT against ZNF547 | 0.099
CGGAAGCAGUUCCAACUUUTT against AKAP8 | -0.252
AGUCAGCUCCGAUACUUCATT against CAPN10 | 0.364
GGAGAUGCACAACAUCUUATT against PIP4K2B | 0.17
GCGACCCUGUUAUUCUGUATT against TM9SF1 | 0.14
CCAUCAUCCGGGAUGAGGATT against NPEPL1 | 1.12 (active)
UCGUUUUUACAGAUGUUAATT against SAP18 | 2.14 (active)
CCGUCAAGGUGUAUUUUGATT against PPIB | 0.038
GCAACCCACCAAUAACUAATT against ADAM29 | 0.904
GCUUUAGAGUUCCAUAUGATT against PIK3CG | 0.576
GGAUUCUCAGUUACACUUATT against SLC25A3 | -0.495
GAGAUGCUGUGAGUAGGUATT against TTC9C | -0.571
CCCUACCAACAUUAAGUAUTT against CLDN7 | 0.0208

Sequence | median seed-adjusted z-score
GGCAUUACGUUUCUAGGUATT against AQP6 | 0.008
CCAUUGUUCCAGACUUCUUTT against CMBL | 0
GGUUCUAUAGCAGACAAUATT against LOC81691 | -0.285
UUACCAUCGUGAAGAGAAATT against CLEC5A | -1.07 (active)
GGAACACCCGUUUAACAAATT against ASH2L | -0.464
CGGUUGUUAUGACAAUGGATT against FN1 | -0.312
GAGCCUCUAUUAAUGGACATT against RASSF6 | -0.592
GCAUGGUAAUUUAUAGUUUTT against NGF | -0.325
UGGAGUAUCCUAUCAUGUATT against MGST3 | -0.0509
CUCUGGGAGUCACGACUUUTT against GPR37L1 | -0.0348
CAGUACUACGUGAAACUGATT against BAT1 | -1.49 (active)
GACUGGAGAUAUCAAGGAATT against SQLE | -1.14 (active)
GCUCAUCCCUGUGCAUGGUTT against LY6G5B | -1.29 (active)
GAAUCUGGUGGGCCCUUUATT against POFUT2 | -0.86
CAUUGAGACCUAUCUGCUATT against MYH11 | 0
GGAUUGAGCGCAUCAAGGUTT against GNG7 | -0.205
ACAUUGAACGUCCCACGUATT against TUBA3E | -0.35
GUAUGCGACUGGGAUCUUATT against HP | 0
GACUGACCAUACUGAUAUUTT against NPY5R | 0.213
GCAGUGUAUAGAACGAGAATT against RNGTT | -1.55 (active)
CGGUUGAACUUCGAAAUAUTT against NF1 | -0.36
GGGAGAUCCUAGAACAAGATT against TAOK1 | -0.0533

Sequence | median seed-adjusted z-score
GUAUCAUGCCCAUCUGAAATT against ZMAT4 | -0.0468
GGACCUAUUCGUCAAAUCATT against SF3B14 | -1.26 (active)
GUGCCUUGCUAUUCUAAGATT against NEUROD1 | 0
GGUGCUGGAGUUAAUCUUATT against TP53I3 | 0.244
CAACGAAGAGGGCAUGUUUTT against MEOX2 | 1.36 (active)
GAUGGAUCUUUACAGUUGATT against METTL4 | 0.244
GGAACUCAUUAUACAAUGATT against CLCN3 | -0.0801
CAUUUCGACUGGAUCAUAUTT against CLK1 | -0.436
GGCUAUUAUUGACAUGGUUTT against PDE8B | 0.217
GACAAUGGGUUAUUCAGGATT against FNTA | 1.04 (active)
AAGACAUGAUGUUCCACAATT against ADCY6 | -0.0652
CCACCUUACUUUCCUGAAUTT against TMEM171 | 0.278
GGACUUUUACACCACCUUUTT against NRXN2 | -0.485
CAUCAUCUAUGUAAGCCUATT against PRKD1 | -0.323
GAACAUUGGUGACUAUAUUTT against GRIP2 | -0.0256
GACAAAAAGUCCAACCCUATT against CYB5R3 | -0.901
GGUUUUAGACCACACUAAATT against MSH3 | 0.428
GAAUGACCAGAGACAUCUATT against INSR | 0.172
CGAUCACUUCCUACAGUCUTT against RGR | 0.217
CGUGCACUAUAUUGCAGUUTT against PRMT2 | 0.0895
CCAAUGCUGUGACUUUCGATT against KIFC3 | 0.54
GGUUGUUGUAUACUUGCAATT against LIPJ | 0.295

Sequence | median seed-adjusted z-score
AGACCAUUGAGACCCGGAATT against PRPH | 0
GACUUUCAGUUCUUACGAUTT against CCNB3 | 0
GUGCCACCGGAGCUAGUAATT against KCNK4 | -0.446
GCCUCUACAGCAGAAGAAATT against LAMB2 | 1.12 (active)
CUAUUAACAUGGUGACAGATT against EIF4A1 | -1.05 (active)
AAGACAUACCGACCUCUUATT against PPIL3 | 0.282
CCUCUAACCUUAGAUGAAATT against GTF2E2 | -1.32 (active)
CCAGGUCCAUGGAAAGAAATT against NEIL2 | -0.256
GAAACCCUAUUACGAUGAATT against SOX30 | -0.167
CAGUUGCAACUCUUCGUGATT against ALB | -0.153
UCACGGCUCUGUUGAAUGUTT against DUSP4 | -0.176
GCCCUAGAAAGGUCACUGATT against AKR1CL1 | 0.488
AGACCACCAAGGUUUCUUUTT against KCNH6 | 0.424
GCAUCGGCAUUGAAGGCUUTT against ALOX15B | 0.156
AGAUCUCGUGGUUCUGGAATT against RPUSD1 | 0.327
GGAAUUCGAUGGGAACUUUTT against CACHD1 | 0.119
GAACCAAAUUGUACGAGAATT against IRX3 | -0.285
GGGAUAAGCAGAUAGAAGATT against MYST2 | -1.46 (active)
UAAUCAAGCUGAAAACAGATT against TRYX3 | 2.3 (active)
CGAGACUACUAAAGAAACATT against DDX18 | 0.241
GACCUUCCUAGUUUCCUGATT against GIPC1 | 0
CAACCACAAUGUUCGUAAATT against GBF1 | -0.162

Sequence | median seed-adjusted z-score
GACUUUGCAUUUCCUAGUATT against HSPA1A | -0.833
GAUAUGUAUUCAUACUAAUTT against SNX10 | 0.391
GAUGCAUCAUCUGAAUAAATT against CPA6 | 0.343
GCUCAGUUCUCGUCAAGGATT against ARIH2 | 0.0449
GAAACAAACUUAUAGUGAUTT against WBP5 | 0.452
GAAAGAUGGUGUUGACUUUTT against ALDOB | -1.34 (active)
GCUGCUCACUGUUUCAUGATT against PRSS36 | 0.589
GCCUGUCCCAGACCAUUGATT against KLC4 | 0
GGACAUCGCUAAACAGUUATT against TBC1D1 | -0.359
GAGAAGUCGAGGCUCUUUATT against WNT6 | 0.027
CCCUCUUUGGUCUAACUCATT against HOXA3 | 0.315
GCAUUGCCUCUAUACCAGATT against MALT1 | 0.442
GCUCCUUGCUACCAUAGUATT against CCBP2 | -0.0896
GUGCUCGAAUGAUAACUAUTT against RAB2A | -0.038
CUCAGAGAAUAAUCACAAATT against PER2 | -0.113
GAACGAAAGGUCCUCAGUATT against SPATA21 | -1.03 (active)
GGAUGUUUUCCGGUUCAUATT against LOC4951 | 0.0691
AGGAGAUCGUCGACCUGGUTT against TUBA3C | -0.0806
AGACGGUGACUUACAAAAATT against ARF6 | -0.805
CGUCCAAGAUCGAACCCAUTT against HIRA | 0.286
